About 83,000 compounds went through this panel and 20% of them were active in at least one assay; those are over-represented in the sample as a whole.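 Percent growth is the endpoint: 0 to 100 indicates growth inhibition (40 means 60% inhibition), 0 means no net growth, and negative values indicate cell death.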 Calls of active or inactive are those of the source. The calls were made as follows: active = growth percent below 10; inactive = the rest.
tested on: SF-268 CNS; experiment: NCI-60 one-dose screen, 48 h (100 = growth as untreated, 0 = no growth, -100 = all killed); conditions: 10 µM unless noted

SMILES	growth
O=[N+]([O-])c1cc2c(cc1Br)-c1ccccc1C2	98.1% (inactive)
Clc1ccc(Nc2nc(Nc3ccccc3)nc(Nc3ccc(-c4cc(-c5ccc(Cl)cc5)on4)cc3)n2)cc1	61.7% (inactive)
Cc1cc(=O)c2c(C)ccc(C)c2[nH]1	96.8% (inactive)
Cc1cc(=O)[nH]n1-c1cc(Cl)ccc1N	116% (inactive)
CC(C)OC1=C(Cl)C(=O)c2ccccc2C1=O	93.5% (inactive)
COc1cccc(C2CC(=O)Nc3cc4c(cc32)OCO4)c1OC (stereo not given)	101% (inactive)
COc1ccccc1CNCCCCCCCCCCCCN1C(=O)c2ccc3c4c(ccc(c24)C1=O)C(=O)N(CCCCCCCCCCCCNCc1ccccc1OC)C3=O	69.4% (inactive)
O=C1C=CC(=O)N1CCCCCCCCCCN1C(=O)C=CC1=O	103% (inactive)
Cc1ccc(N=c2nc3sc4c(C)ccc(C)c4n3c(N)c2C#N)cc1	92.6% (inactive)
COc1cc2nc(SCc3cc(OC)c(OC)c(OC)c3)n(-c3ccccc3OC)c(=O)c2cc1OC	69.9% (inactive)
Cc1nc2nc(C(F)(F)F)[nH]c2nc1C	102% (inactive)
CC(C)(C)[Si](C)(C)OC1[C@@H](CNC(=O)NC(=O)CCl)O[C@@H](n2cnc3c(N)ncnc32)[C@H]1O[Si](C)(C)C(C)(C)C (stereo not given in full)	-76.6% (active)
Fc1ccccc1Nc1ccc2nnc(-c3ccncc3)n2n1	101% (inactive)
NC(=O)c1nc2c([nH]c1=O)CCCC2	101% (inactive)
CCN1CCN(C(=S)SCC(=O)Nc2nc3ccc(OC)cc3s2)CC1	92.5% (inactive)

Source: PubChem BioAssay (NCI)
